In PMC9911399, “Two distinct binding modes provide the RNA-binding protein RbFox with extraordinary sequence specificity”:
Substitutions are numbered along the chain they refer to; changes in the protein carry UniProt numbers. Whole data set: some 16,000 sequences, median “ka relative to ugcaugu” near 0.096, cut for the highest 2% near 0.35. The sample as a whole holds a higher share of the highest values than the screen did.

T1: RBFOX1 RRM RbFoxmut (Fox-RRM*) (Homo sapiens, UniProt Q9NWB1 109-208, R118D;E147R;N151S;E152T)
T1 sequence: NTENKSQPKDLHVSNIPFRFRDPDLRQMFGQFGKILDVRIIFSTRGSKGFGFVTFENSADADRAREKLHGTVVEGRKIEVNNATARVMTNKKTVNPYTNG

B1: UGUCUUG (DNA:RNA)
RNA: GGGAGACCGGAAUUCAGAUUGUCCUGUCUUGUUAAAUCCCGUCGUAGCCACCA
DNA 1: CAATCTGAATTCCGGTCTCCC
DNA 2: TGGTGGCTACGACGGGATT
B2: UGUCGUC (DNA:RNA)
RNA: B1 RNA with U29G, G31C
DNA 1: CAATCTGAATTCCGGTCTCCC
DNA 2: TGGTGGCTACGACGGGATT
B3: UGUCUUC (DNA:RNA)
RNA: B1 RNA with G31C
DNA 1: CAATCTGAATTCCGGTCTCCC
DNA 2: TGGTGGCTACGACGGGATT
B4: UGGUCGC (DNA:RNA)
RNA: B1 RNA with U27G, C28U, U29C, U30G, G31C
DNA 1: CAATCTGAATTCCGGTCTCCC
DNA 2: TGGTGGCTACGACGGGATT
B5: UGGUCUG (DNA:RNA)
RNA: B1 RNA with U27G, C28U, U29C
DNA 1: CAATCTGAATTCCGGTCTCCC
DNA 2: TGGTGGCTACGACGGGATT
B6: UGUCUGG (DNA:RNA)
RNA: B1 RNA with U30G
DNA 1: CAATCTGAATTCCGGTCTCCC
DNA 2: TGGTGGCTACGACGGGATT
B7: UCCUGUC (DNA:RNA)
RNA: B1 RNA with G26C, U27C, C28U, U29G, G31C
DNA 1: CAATCTGAATTCCGGTCTCCC
DNA 2: TGGTGGCTACGACGGGATT
B8: UGUUGUC (DNA:RNA)
RNA: B1 RNA with C28U, U29G, G31C
DNA 1: CAATCTGAATTCCGGTCTCCC
DNA 2: TGGTGGCTACGACGGGATT
B9: UGCUGUC (DNA:RNA)
RNA: B1 RNA with U27C, C28U, U29G, G31C
DNA 1: CAATCTGAATTCCGGTCTCCC
DNA 2: TGGTGGCTACGACGGGATT
B10: CCGAUCU (DNA:RNA)
RNA: B1 RNA with U25C, G26C, U27G, C28A, U30C, G31U
DNA 1: CAATCTGAATTCCGGTCTCCC
DNA 2: TGGTGGCTACGACGGGATT
B11: CACUUGA (DNA:RNA)
RNA: B1 RNA with U25C, G26A, U27C, C28U, U30G, G31A
DNA 1: CAATCTGAATTCCGGTCTCCC
DNA 2: TGGTGGCTACGACGGGATT
B12: CACUUAG (DNA:RNA)
RNA: B1 RNA with U25C, G26A, U27C, C28U, U30A
DNA 1: CAATCTGAATTCCGGTCTCCC
DNA 2: TGGTGGCTACGACGGGATT
B13: GAAAGCU (DNA:RNA)
RNA: GGGAGACCGGAAUUCAGAUUGUCCGAAAGCUUUAAAUCCCGUCGUAGCCACCA
DNA 1: CAATCTGAATTCCGGTCTCCC
DNA 2: TGGTGGCTACGACGGGATT
B14: CAGCAUU (DNA:RNA)
RNA: B13 RNA with G25C, A27G, A28C, G29A, C30U
DNA 1: CAATCTGAATTCCGGTCTCCC
DNA 2: TGGTGGCTACGACGGGATT
B15: UUAAACA (DNA:RNA)
RNA: B13 RNA with G25U, A26U, G29A, U31A
DNA 1: CAATCTGAATTCCGGTCTCCC
DNA 2: TGGTGGCTACGACGGGATT
B16: CCUGGCA (DNA:RNA)
RNA: B13 RNA with G25C, A26C, A27U, A28G, U31A
DNA 1: CAATCTGAATTCCGGTCTCCC
DNA 2: TGGTGGCTACGACGGGATT
B17: AUGCAUG (DNA:RNA)
RNA: B1 RNA with U25A, G26U, U27G, U29A
DNA 1: CAATCTGAATTCCGGTCTCCC
DNA 2: TGGTGGCTACGACGGGATT
B18: AUGCAUA (DNA:RNA)
RNA: B1 RNA with U25A, G26U, U27G, U29A, G31A
DNA 1: CAATCTGAATTCCGGTCTCCC
DNA 2: TGGTGGCTACGACGGGATT
B19: GUCCAUC (DNA:RNA)
RNA: B1 RNA with U25G, G26U, U27C, U29A, G31C
DNA 1: CAATCTGAATTCCGGTCTCCC
DNA 2: TGGTGGCTACGACGGGATT
B20: AUGCAUC (DNA:RNA)
RNA: B1 RNA with U25A, G26U, U27G, U29A, G31C
DNA 1: CAATCTGAATTCCGGTCTCCC
DNA 2: TGGTGGCTACGACGGGATT
B21: AUGCAGA (DNA:RNA)
RNA: B1 RNA with U25A, G26U, U27G, U29A, U30G, G31A
DNA 1: CAATCTGAATTCCGGTCTCCC
DNA 2: TGGTGGCTACGACGGGATT
B22: AUCCAUC (DNA:RNA)
RNA: B1 RNA with U25A, G26U, U27C, U29A, G31C
DNA 1: CAATCTGAATTCCGGTCTCCC
DNA 2: TGGTGGCTACGACGGGATT
B23: AACCGUG (DNA:RNA)
RNA: B1 RNA with U25A, G26A, U27C, U29G
DNA 1: CAATCTGAATTCCGGTCTCCC
DNA 2: TGGTGGCTACGACGGGATT
B24: GGCUGGA (DNA:RNA)
RNA: B13 RNA with A26G, A27C, A28U, C30G, U31A
DNA 1: CAATCTGAATTCCGGTCTCCC
DNA 2: TGGTGGCTACGACGGGATT
B25: CUCCGAA (DNA:RNA)
RNA: B13 RNA with G25C, A26U, A27C, A28C, C30A, U31A
DNA 1: CAATCTGAATTCCGGTCTCCC
DNA 2: TGGTGGCTACGACGGGATT
B26: UGCUACC (DNA:RNA)
RNA: B1 RNA with U27C, C28U, U29A, U30C, G31C
DNA 1: CAATCTGAATTCCGGTCTCCC
DNA 2: TGGTGGCTACGACGGGATT
B27: AAAUGCG (DNA:RNA)
RNA: B13 RNA with G25A, A28U, U31G
DNA 1: CAATCTGAATTCCGGTCTCCC
DNA 2: TGGTGGCTACGACGGGATT
B28: UGACUUC (DNA:RNA)
RNA: B1 RNA with U27A, G31C
DNA 1: CAATCTGAATTCCGGTCTCCC
DNA 2: TGGTGGCTACGACGGGATT
B29: UCAUAAU (DNA:RNA)
RNA: B13 RNA with G25U, A26C, A28U, G29A, C30A
DNA 1: CAATCTGAATTCCGGTCTCCC
DNA 2: TGGTGGCTACGACGGGATT
B30: UUGCACG (DNA:RNA)
RNA: B1 RNA with G26U, U27G, U29A, U30C
DNA 1: CAATCTGAATTCCGGTCTCCC
DNA 2: TGGTGGCTACGACGGGATT
B31: GUGCACG (DNA:RNA)
RNA: B13 RNA with A26U, A27G, A28C, G29A, U31G
DNA 1: CAATCTGAATTCCGGTCTCCC
DNA 2: TGGTGGCTACGACGGGATT
B32: AUGCACC (DNA:RNA)
RNA: B13 RNA with G25A, A26U, A27G, A28C, G29A, U31C
DNA 1: CAATCTGAATTCCGGTCTCCC
DNA 2: TGGTGGCTACGACGGGATT
B33: AUCCACG (DNA:RNA)
RNA: B1 RNA with U25A, G26U, U27C, U29A, U30C
DNA 1: CAATCTGAATTCCGGTCTCCC
DNA 2: TGGTGGCTACGACGGGATT
B34: GUGCACC (DNA:RNA)
RNA: B13 RNA with A26U, A27G, A28C, G29A, U31C
DNA 1: CAATCTGAATTCCGGTCTCCC
DNA 2: TGGTGGCTACGACGGGATT
B35: UUGCACC (DNA:RNA)
RNA: B1 RNA with G26U, U27G, U29A, U30C, G31C
DNA 1: CAATCTGAATTCCGGTCTCCC
DNA 2: TGGTGGCTACGACGGGATT
B36: AUGCACG (DNA:RNA)
RNA: B1 RNA with U25A, G26U, U27G, U29A, U30C
DNA 1: CAATCTGAATTCCGGTCTCCC
DNA 2: TGGTGGCTACGACGGGATT
B37: ACGUGCG (DNA:RNA)
RNA: B13 RNA with G25A, A26C, A27G, A28U, U31G
DNA 1: CAATCTGAATTCCGGTCTCCC
DNA 2: TGGTGGCTACGACGGGATT
B38: UUGCCCG (DNA:RNA)
RNA: B1 RNA with G26U, U27G, U29C, U30C
DNA 1: CAATCTGAATTCCGGTCTCCC
DNA 2: TGGTGGCTACGACGGGATT

target: T1, RBFOX1 RRM RbFoxmut (Fox-RRM*); assay: EMSA; HiTS-Eq, 1 nM pool, 10 min; buffer printed only for the single-RNA assays: 10 mM Tris pH 7.5, 150 mM NaCl, 3.4 mM EDTA, 0.001% NP-40, 30 C; conditions: tags: His6 N-terminal (pET28a); label: 5' 32P
Outline: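 Purified wild-type or mutant RbFox RRM at increasing concentrations was equilibrated with 1 nM of 5′-radiolabelled RNA carrying 7 randomized nucleotides for 10 min in 50 µL. Unbound RNA was separated by 8% native PAGE and sequenced. Relative association constants came from read-count changes of each RNA species compared with the control reaction, normalised to the cognate motif.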

Row | Binder | binding signal
1 | B1 | 0.674 KA relative to UGCAUGU
2 | B2 | 0.119 KA relative to UGCAUGU
3 | B3 | 0.201 KA relative to UGCAUGU
4 | B4 | 0.114 KA relative to UGCAUGU
5 | B5 | 0.374 KA relative to UGCAUGU
6 | B6 | 0.196 KA relative to UGCAUGU
7 | B7 | 0.164 KA relative to UGCAUGU
8 | B8 | 0.468 KA relative to UGCAUGU
9 | B9 | 0.331 KA relative to UGCAUGU
10 | B10 | 0.0341 KA relative to UGCAUGU
11 | B11 | 0.114 KA relative to UGCAUGU
12 | B12 | 0.16 KA relative to UGCAUGU
13 | B13 | 0.0545 KA relative to UGCAUGU
14 | B14 | 0.107 KA relative to UGCAUGU
15 | B15 | 0.0699 KA relative to UGCAUGU
16 | B16 | 0.148 KA relative to UGCAUGU
17 | B17 | 0.951 KA relative to UGCAUGU
18 | B18 | 0.161 KA relative to UGCAUGU
19 | B19 | 0.0764 KA relative to UGCAUGU

Row | Binder | binding signal
20 | B20 | 0.446 KA relative to UGCAUGU
21 | B21 | 0.125 KA relative to UGCAUGU
22 | B22 | 0.1 KA relative to UGCAUGU
23 | B23 | 0.109 KA relative to UGCAUGU
24 | B24 | 0.0732 KA relative to UGCAUGU
25 | B25 | 0.104 KA relative to UGCAUGU
26 | B26 | 0.147 KA relative to UGCAUGU
27 | B27 | 0.104 KA relative to UGCAUGU
28 | B28 | 0.0822 KA relative to UGCAUGU
29 | B29 | 0.103 KA relative to UGCAUGU
30 | B30 | 0.612 KA relative to UGCAUGU
31 | B31 | 0.66 KA relative to UGCAUGU
32 | B32 | 0.132 KA relative to UGCAUGU
33 | B33 | 0.135 KA relative to UGCAUGU
34 | B34 | 0.167 KA relative to UGCAUGU
35 | B35 | 0.181 KA relative to UGCAUGU
36 | B36 | 0.551 KA relative to UGCAUGU
37 | B37 | 0.182 KA relative to UGCAUGU
38 | B38 | 0.178 KA relative to UGCAUGU
